Compounds with a hit are over-represented: about 2.9% of the library has one in this group of screens.
Nrf2 inh: blocks Nrf2 signaling | AID 504444 | Potency, µM (highest dose often 46 µM), inactives show at the highest dose activity change, negative = inhibition, hits mostly inhibitors | A549 ARE-Fluc reporter, luciferase luminescence, 18-24 h | 360,000 compounds, 2.1% hits; also: % is scaled to controls: 0 for no effect and ±100 for the full control effect; nearly all actives have a fitted effect of over 60% in size
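Quantitative HTS in A549 cells stably bearing an antioxidant response element-firefly luciferase construct. Inhibition of Nrf2-driven transcription was scored by luminescence after 18-24 h of compound exposure at 37 °C.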
Nrf2 ARE act: activates Nrf2 signaling; AREc32 ARE-luciferase reporter (MCF7-derived line), luminescence, 24 h; Potency, µM (doses to about 46.1 µM), inactives show at the highest dose activation, hits mostly activators; 410,000 compounds, 0.31% hits; also: % of control where 0% means no effect; nearly all actives have a fitted effect of over 65% in size
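Luciferase luminescence (Steady-Glo, 30 min at room temperature) served as the read-out of ARE activation in AREc32 cells treated with compounds for 24 hr at 37 deg C.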
S2 tox: reduces viability in counter-screen for ATXN expression inhibitors; S2 cells (HEK-293 line with an ATXN2-luciferase reporter) viability, CellTiter-Fluor protease fluorescence, 24 h; Potency, µM (top dose mostly 56.7 µM), hits mostly cytotoxic; 400,000 compounds, 0.49% hits; also: nearly all actives have a fitted effect of over 40% in size
ATXN2 expr inh: reduces ATXN2 reporter expression in HEK-293 cells. HEK-293 ATXN2-luciferase reporter, luminescence, 24 h. Potency, µM (doses to about 57 µM), for inactives: at the highest dose activity change, negative = inhibition, actives largely listed as inhibitors. 360,000 compounds, 0.72% hits. AID 1745845; also: % is scaled to controls: 0 for no effect and ±100 for the full control effect; nearly all actives have a fitted effect of over 55% in size
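ATXN2-luciferase reporter cells (luciferase flanked by upstream and downstream ATXN2 gene portions) were treated 24 h at 37 °C with compounds at up to 57 uM. SteadyGlo luminescence gave expression; GF-AFC fluorescence gave viability.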
A549 tox: kills or reduces viability of A549 cells in Nrf2 counter-screen; A549 ARE-Fluc cells, CellTiter-Fluor viability, 18-24 h; Potency, µM (highest dose often 46 µM), without a hit: top-dose activity change, negative = cytotoxicity, usual class: inhibitors; 390,000 compounds, 0.16% hits; also: % is scaled to controls: 0 for no effect and ±100 for the full control effect
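A549 ARE_Fluc cells in 5% FBS OPTI-MEM were exposed to compounds in concentration-response for 18-24 h at 37 deg C. Viability was read by CellTiter-Fluor fluorescence (Ex 405/Em 525) after 30 min, before the luciferase read.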
An asterisk follows results filed as active; i = inactive; ? = inconclusive; . = no result shown; ! = not active in a repeat; [ ] = remark or other dose. Calls follow the shape of the dose curve; as a rule, active = well fitted curve in the direction sought with a large enough effect; inconclusive = small, poorly fitted or top-dose-only effect, or another doubt; inactive = no such curve, though single readings can be large; an effect the other way counts as inactive or inconclusive. Potency is read from the fitted curve at half-maximal effect.

SMILES | Nrf2 inh | Nrf2 ARE act | S2 tox | ATXN2 expr inh | A549 tox
c1ccc(-c2nnc(-c3ccccn3)c(-c3ccccn3)n2)nc1 | 7% | 0% | i | -10% | -2%
COc1ccc(Cc2[nH]n3c(=O)cc(C(C)C)nc3c2-c2ccccc2)cc1 | 12µM* | 0% | ? | 22µM* | ?
Cc1c(C#N)c2ccccc2n1CCOc1ccccc1F | 23µM* | 4% | i | -6% | -2%
Cc1noc(C)c1COC(=O)c1ccccc1Sc1ccccc1C#N | 18µM* | 0% | i | -4% | -11%
O=C(Nc1ccc(Cl)cc1)Nc1ccccn1 | ? | 10µM* | i | 90% | -4%
Cc1ccc(-c2nc(NCCCO)c3ccccc3n2)cc1 | 6% | 4% | i | 1% | -5%
C[n+]1cccc(O)c1SCc1ccccc1 | -17% | 6% | 14µM* | ? | -1%
CCOC(=O)N1CCN(C(=O)c2ccc(Cn3c(=S)[nH]c4cc(OCC)c(OCC)cc4c3=O)cc2)CC1 | ? | -1% | i | -20% | -26%
Cc1ccc(C)c(S(=O)(=O)N2CCC3(CC2)OCCN3S(=O)(=O)c2cccs2)c1 | ? | 0% | i | -14% | -7%
C/C(=N\NC(=O)Cn1c(C)nc2ccccc21)c1cccs1 | 16µM* | 2% | i | -15% | -10%
CC1CCN(S(=O)(=O)c2ccc(C(=O)NCc3ccco3)cc2)CC1 | ? | 0% | i | -2% | 4%
COc1cc(C#Cc2c(-c3cncn3C)n(C)c3ccc(-c4ccc(OC)nc4)cc23)cc(OC)c1 | -20% | 6% | ? | 28µM* | 14%
c1ccc(-c2nnc(-c3c[nH]c4ccccc34)nc2-c2ccccc2)cc1 | ? | 0% | i | -9% | -16%
COc1ccc(C(=O)Nc2nnc(-c3ccco3)s2)cc1 | ? | 0% | ? | 7.9µM* | -4%
CCCOc1ccc(Cn2c(=O)sc3ccccc32)cc1 | ? | 3% | i | 4% | 12%
Cc1ccc(C(=O)OCc2nc3ccccc3s2)o1 | ? | 10µM* | i | 63% | 2%
CC(C)=CCCC(C)CN1CCC(n2nccc2NC(=O)c2ccc3c(c2)OCO3)CC1 (stereo unspecified) | ? | 3% | i | 8% | -9%
CC(C)c1nnc(NC(=O)c2c(O)c3cccc4c3n(c2=O)CCC4)s1 | 16µM* | 2% | i | -20% | ?
O=c1cc(-c2ccccc2)oc2ccc(Cl)cc12 | 13% | ? | i | 2% | -1%
Cc1ccc2nc(-c3ccccn3)c(Nc3ccccc3C)n2c1 | ? | 5% | ? | 4.5µM*! | ?
COC(=O)c1cnc(N2CCN(c3ccc(F)cc3)CC2)c2ccccc12 | . | -1% | . | . | -16%
O=C(Nc1ccc2nc3n(c(=O)c2c1)CCCCC3)c1c(F)ccc([N+](=O)[O-])c1F | 11% | -3% | . | 7.1µM* | ?
O=C(NCC(c1ccco1)N1CCCC1)c1cn(Cc2ccccc2)nc1-c1ccccc1 (stereo unspecified) | 7% | 0% | i | 0% | -2%
CN(CCCS(=O)(=O)[O-])c1ccc(/C=C/c2ccc3ccccc3[n+]2C)cc1 | -34% | 0% | i | . | -10%
O=C(N/N=C/C(Cl)=C/c1ccccc1)c1ccccc1F | ? | ? | i | 8% | 2%
SMILES | Nrf2 inh | Nrf2 ARE act | S2 tox | ATXN2 expr inh | A549 tox
C[C@H](CO)N1C[C@H](C)[C@@H](CN(C)C(=O)Nc2ccc(C(F)(F)F)cc2)Oc2c(NS(=O)(=O)c3ccccc3)cccc2C1=O | 13% | 3% | i | 12% | -3%
O=c1cc(C(F)(F)F)[nH]c2ccc(OC(F)(F)F)cc12 | ? | 3% | i | ? | ?
O=C(CCNc1ccc(Cc2ccncc2)cc1)c1cccc([N+](=O)[O-])c1 | 15µM* | ? | i | -30% | -8%
Cc1nc2nncn2c(Nc2ccccc2)c1C | -28% | 1% | i | -16% | 0%
COc1ccc(-c2csc3ncnc(Sc4nnnn4C)c23)cc1 | -10% | ? | ? | 20µM* | -3%
Cc1cc(/C=N/n2cnnc2)c(C)n1-c1ccc(OCc2ccc(Cl)cc2Cl)cc1 | . | -2% | i | 16µM* | ?
COc1ccc(NC(C)C(=O)N/N=C/c2ccc([N+](=O)[O-])s2)cc1 (stereo unspecified) | 21µM* | 0% | ? | ? | ?
Cc1nn2c3ccccc3nc2c2ccccc12 | -7% | 7.9µM* | i | 7% | -11%
O=C(NCCc1ccc(Cl)cc1)c1ccc(CS(=O)(=O)Cc2ccccc2F)o1 | . | 4% | 20µM* | ? | -18%
CN(C)c1ccc2cc(C(=O)N[C@@H](CCCN=C(N)CCl)C(=O)NCc3ccccc3)ccc2c1 | . | . | . | 31µM* | .
Cc1nc(N/N=C/c2cccc(F)c2)cc(N2CCOCC2)n1 | -18% | 9% | i | -6% | 1%
O=C(Nc1ccc(OC(F)(F)F)cc1)c1[nH]ncc1[N+](=O)[O-] | 7.3µM* | ? | i | -4% | ?
Cc1ccc(NC(=O)c2ccccc2F)cc1S(=O)(=O)N1CCCCCC1 | 16µM* | 6% | i | -9% | -11%
CCOc1cc(C2NN=C(c3ccccc3)S2)ccc1OCc1ccc(F)cc1 (stereo unspecified) | ? | 11µM* | i | 43% | -2%
O=C(NC(N1CCCCCC1)C(Cl)(Cl)Cl)c1ccccc1Cl (stereo unspecified) | -16% | 0% | i | 1% | 6%
CN1CCC2(CC1)N=C(c1ccc(F)cc1)C(=S)N2C(=O)c1ccc(C(C)(C)C)cc1 | ? | 0% | ? | 32µM* | -11%
CC(=O)c1ccc(NC(=O)Nc2ccc3snnc3c2)cc1 | ? | 13% | i | ? | 3%
C[C@@H](NC(=O)c1[nH]cnc1C(=O)Nc1ccc(Cl)cc1)c1ccccc1 | 5.8µM* | -6% | ? | -21% | 18µM*
Cc1ccc(-c2nnn(CC(=O)N(Cc3cccs3)C(C(=O)NC3CCCC3)c3ccncc3)n2)cc1 (stereo unspecified) | 6.5µM* | 5% | ? | -5% | -17%
O=C(Nc1ccccc1Cl)C1CCCN(S(=O)(=O)c2cccc3cccnc23)C1 (stereo unspecified) | 9% | 0% | i | . | 7%
Cc1ccc(COC(=O)c2ccc3c(c2)C(=O)N(CCCN2CCOCC2)C3=O)cc1 | 15% | -1% | i | -3% | 7%
COC(=O)C1=C(Nc2ccc(C)cc2)C=C(C)C(C(=O)OC)C1c1ccc(OC)cc1 (stereo unspecified) | -26% | -1% | i | 0% | .

Screening data (PubChem BioAssay)
